About 83,000 compounds went through this panel and 20% of them were active in at least one assay; those are over-represented in the sample as a whole.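 Plates (96-well) were seeded with cells, treated with compound at one concentration, and incubated for 48 hours before percent growth was determined.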 Calls of active or inactive are those of the source. How the source made its calls: active means growth percent below 10; inactive means the rest.
Tests used:
Assay in all cases: NCI-60 one-dose screen, 48 h (100 = growth as untreated, 0 = no growth, -100 = all killed)
Settings in all cases: 10 µM unless noted
[1] = tested on: SR leukemia
[2] = tested on: RPMI-8226 leukemia
[3] = tested on: OVCAR-8 ovarian
[4] = tested on: OVCAR-5 ovarian
[5] = tested on: OVCAR-4 ovarian
[6] = tested on: SK-OV-3 ovarian
[7] = tested on: IGROV1 ovarian
[8] = tested on: OVCAR-3 ovarian
[9] = tested on: HS 578T breast
[10] = tested on: NCI/ADR-RES ovarian

Measured: growth

OC(CSc1ccccc1)CN1CCN(c2ccc(Cl)cc2)CC1 (stereo not drawn)
inactive: [1] 86.6% | [2] 81.4% | [3] 99.6% | [4] 102% | [5] 92.1% | [6] 110% | [7] 114% | [8] 121% | [9] 115% | [10] 89.1%

CC1(C)OCC(COC(c2ccccc2)(c2ccccc2)c2ccccc2)O1 (stereo not drawn)
inactive: [1] 93.6% | [2] 105% | [3] 98.4% | [4] 98.1% | [5] 96% | [6] 112% | [7] 108% | [8] 102% | [9] 103% | [10] 103%

CCCCCCCCCCCC1=NCCCN1CCCC
inactive: [1] 57.6% | [2] 93.4% | [3] 101% | [4] 93.4% | [5] 101% | [6] 102% | [7] 105% | [8] 104% | [9] 112% | [10] 96.8%

CCCCCCCCCCCC1N=C(N)N=C(N)N1c1cccc(Br)c1 (stereo not drawn)
active: [1] -29.2% | [2] -40% | [3] -14.6% | [4] -32.8% | [7] -30.2% | [8] -28.6%
inactive: [5] 55.4% | [6] 32.6% | [9] 18.9% | [10] 105%

Cc1cc2cccnc2c2ncccc12
inactive: [2] 13.4% | [3] 13% | [4] 45.6% | [5] 14.4% | [7] 29.1% | [8] 33.8% | [9] 61.3% | [10] 11.2%
active: [1] 6.21% | [6] 1.57%

CCCCCCCCCCCC[n+]1ccc(CCCCCCCCC)cc1
active: [1] -32% | [2] -54.6% | [3] -80.4% | [4] -16.8% | [5] -79.1% | [6] -18.9% | [7] -79.5% | [8] -85.3% | [9] -7.56%
inactive: [10] 35.8%

O=[N+]([O-])/C(=C/c1ccccc1)c1ccccc1
inactive: [1] 88.5% | [2] 108% | [3] 105% | [4] 103% | [5] 99% | [6] 100% | [7] 104% | [8] 109% | [9] 110% | [10] 106%

CCCCCCN(CCCCCC)CCCNc1nccc2ccccc12
active: [1] -9.78% | [2] -22.8% | [8] -6.31%
inactive: [3] 12% | [4] 38.1% | [5] 23.4% | [6] 41.9% | [7] 12.5% | [9] 12.4% | [10] 19.4%

CCCCCCCCCCCC[n+]1ccc2ccccc2c1
inactive: [9] 15.1% | [10] 54.2%
active: [1] -29.7% | [2] -53.7% | [3] -37% | [4] 7.35% | [5] -17.2% | [6] -26.2% | [7] -51.9% | [8] -70.3%

COC(=O)Nc1nc2ccc(C3(c4ccc(F)cc4)OCCO3)cc2[nH]1
active: [8] 4.74%
inactive: [1] 25.2% | [2] 10.4% | [3] 21.1% | [4] 47.5% | [5] 68.4% | [6] 22% | [7] 29.8% | [9] 37.7% | [10] 24.2%

OC(c1cc(C23CC4CC(CC(C4)C2)C3)nc2c(Cl)cc(Cl)cc12)C1CCCCN1 (stereo not drawn)
active: [1] -60.1% | [2] -45.4% | [3] -53.9% | [4] -56% | [5] -78.2% | [6] -10.3% | [7] -61.7% | [8] -89.9% | [9] -49.9% | [10] -51.2%

COC(=O)[C@]1(C)CCC[C@]2(C)c3ccc(C(C)C)cc3C(=O)[C@@H](Br)[C@@H]12
inactive: [1] 65.6% | [2] 81.1% | [3] 77.9% | [4] 113% | [5] 82.3% | [6] 96.9% | [7] 111% | [8] 95.4% | [9] 98% | [10] 96.7%

CN(Cc1ccccc1)c1ccc(SC#N)cc1
active: [1] -6.68%
inactive: [2] 74.8% | [3] 85% | [4] 106% | [5] 68.9% | [6] 112% | [7] 98.8% | [8] 71.4% | [9] 89.7% | [10] 86.7%

Cc1ccccc1NC(=O)Cc1csc2[n+]1C(=O)/C(=C/c1ccc([N+](=O)[O-])cc1)S2
inactive: [1] 79.7% | [2] 91.2% | [3] 97.9% | [4] 98.4% | [5] 83.6% | [6] 90.1% | [7] 103% | [8] 97.8% | [9] 98.6% | [10] 100%

CC1(C)CCCC2=C1C(=O)N(SC(Cl)(Cl)Cl)C2=O
inactive: [1] 77.2% | [2] 91.9% | [3] 102% | [4] 103% | [5] 98.2% | [6] 93.7% | [7] 103% | [8] 104% | [9] 102% | [10] 105%

O=C/C=C/c1ccc([N+](=O)[O-])cc1
inactive: [1] 87.1% | [2] 102% | [3] 100% | [4] 107% | [5] 104% | [6] 89.5% | [7] 101% | [8] 104% | [9] 100% | [10] 99.6%

c1ccc(-c2cc3cc4ccccc4cn3c2)cc1
inactive: [1] 67.4% | [2] 66.4% | [3] 85.4% | [4] 112% | [5] 76.4% | [6] 92.2% | [7] 79.7% | [8] 88.9% | [9] 88.2% | [10] 91.7%

COc1cc2c(c(OC)c1OC)-c1ccc(NCc3ccccc3)c(=O)cc1[C@@H](NC(C)=O)CC2
active: [1] 2.36% | [2] 8.4% | [6] -6.57% | [7] -15.6% | [8] -39.2%
inactive: [3] 14.5% | [4] 41.8% | [5] 29.6% | [9] 17.3% | [10] 66.4%

CC/C(=C(/CC)c1ccc(O)cc1)c1ccc(O)cc1
inactive: [1] 21.1% | [2] 61.7% | [3] 80.1% | [4] 89.4% | [5] 76.8% | [6] 38.4% | [7] 82.4% | [8] 62.1% | [9] 63% | [10] 40.8%

NC1=C(Br)C(=O)c2ncccc2C1=O
active: [1] -27.8% | [2] 0.625% | [4] -49.4% | [5] -89.5% | [7] -5.9% | [8] -11.9% | [9] -13.1% | [10] 9.48%
inactive: [3] 10.3% | [6] 34.9%

O=[N+]([O-])c1ccc(N2CCN(Cc3ccccc3)CC2)c2c1no[n+]2[O-]
active: [1] -47.7% | [2] -15.1% | [3] 0.836% | [5] -50.2% | [7] -42% | [8] -53.7%
inactive: [4] 26.5% | [6] 58.4% | [9] 30.5% | [10] 24.5%

CCCOC(=O)c1nc(N(CC2CCCCC2)C(=O)NC)sc1/N=C/c1ccccc1
inactive: [3] 29% | [4] 40% | [5] 35.1% | [6] 24.7% | [7] 19.4%
active: [1] -17.2% | [2] -48.2% | [8] 4.38% | [10] -14%

OCCOSCCO
inactive: [1] 90.1% | [2] 133% | [3] 106% | [4] 99.5% | [5] 102% | [6] 117% | [7] 112% | [8] 120% | [9] 115% | [10] 113%

O=[N+]([O-])c1ccc2c(c1)Cc1ccccc1-2
inactive: [1] 91.4% | [2] 121% | [3] 98.9% | [4] 91.3% | [5] 97.3% | [6] 112% | [7] 94.7% | [8] 103% | [9] 102% | [10] 99%

CCCCC(CCc1ccc([N+](=O)[O-])cc1)(C(C)=O)C(=O)OCC (stereo not drawn)
inactive: [1] 63.5% | [2] 96.2% | [3] 104% | [4] 105% | [5] 89.5% | [6] 112% | [7] 101% | [8] 96.4% | [9] 92% | [10] 104%

O=C(CBr)c1ccc(OC(=O)c2ccccc2)cc1
inactive: [1] 88.6% | [2] 89.9% | [3] 104% | [4] 102% | [5] 99% | [6] 100% | [7] 116% | [8] 105% | [9] 108% | [10] 101%

O=C(NNc1ccccc1)OCc1ccccc1
inactive: [1] 47.1% | [2] 64.2% | [3] 61.4% | [4] 53.1% | [5] 112% | [6] 105% | [7] 58.7% | [8] 91.4% | [9] 91.8% | [10] 55.2%

Oc1c(C(Nc2ccccc2)c2ccccc2)ccc2cccnc12 (stereo not drawn)
inactive: [1] 27.3% | [2] 37.3% | [3] 19.8% | [4] 59.5% | [5] 33.2% | [6] 40.5% | [7] 41.3% | [8] 24.3% | [9] 70.4% | [10] 16.8%

Oc1ccc(Br)cc1Sc1cc(Br)ccc1O
inactive: [1] 41.4% | [3] 51.4% | [4] 105% | [5] 37.3% | [6] 98.3% | [7] 81.5% | [8] 28.9% | [10] 31.4%
active: [2] 4.14%

O=C1Nc2ccc(Br)cc2C1=O
inactive: [1] 81.9% | [2] 96.4% | [3] 100% | [4] 103% | [5] 93.2% | [6] 93.9% | [7] 97.9% | [8] 90.5% | [9] 95.7% | [10] 108%

From PubChem BioAssay (NCI)
